Source: PubChem BioAssay AID652245 (The Scripps Research Institute Molecular Screening Center, 2013)
Screen size: about 1,600 compounds; about 920 (58%) were called active.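 How the source made its calls: active means inhibition above the primary screen's cutoff, the mean inhibition of all screened compounds plus 3 SD (cut at about 13% in these data); inactive means the rest.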 The set was probably picked from earlier hits. These entries were drawn from the full list.

molecular target: Galanin receptor type 3 (Homo sapiens) (UniProt O60755); test: blockers of human galanin receptor 3 – cell-based, fluorescence, triplicate, confirmation (AID 652245); details: HEK293 GalR3 CNG cAMP biosensor, membrane potential fluorescence; at 3 µM; stronger effect = higher value; challenged with forskolin and galanin at EC90; galR3 fused to GalR1 carboxy tail;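 further: 0% = forskolin plus galanin and 100% = forskolin alone with DMSO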
Sequence (O60755 1-299 limits assumed): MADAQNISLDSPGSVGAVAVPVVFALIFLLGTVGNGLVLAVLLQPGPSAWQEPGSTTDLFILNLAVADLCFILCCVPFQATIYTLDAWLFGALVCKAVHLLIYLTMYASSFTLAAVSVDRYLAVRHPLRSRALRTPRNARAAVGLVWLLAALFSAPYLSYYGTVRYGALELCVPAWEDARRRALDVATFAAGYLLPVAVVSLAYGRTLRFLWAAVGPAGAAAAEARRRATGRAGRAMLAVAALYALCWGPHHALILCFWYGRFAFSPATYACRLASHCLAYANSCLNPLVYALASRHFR

SMILES	inhibition
C[C@@]12C(=O)N(c3cccc(Br)c3)C(=O)N1[C@H](c1ccc(Cl)cc1)[C@@H]1C(=O)N(C3CCCCC3)C(=O)[C@@H]12	-8.96% (inactive)
CC(C)[C@@H](C(=O)OCC(=O)c1ccc2c(c1)NC(=O)CO2)N1C(=O)c2ccccc2C1=O	8.91% (inactive)
Cn1nccc1C(=O)NC1CCCc2c1cnn2-c1ccc(F)cc1F (configuration not stated)	114% (active)
NC(=O)c1ccc(NC(=O)COC(=O)C(Cc2ccccc2)NC(=O)c2ccccc2)cc1 (configuration not stated)	22.3% (active)
Nc1nonc1-n1nnc(C(=O)N/N=C/c2cc(Br)ccc2O)c1CSC1=NCCS1	63.2% (active)
O=C(Nc1ccccc1Cl)/C(Cl)=C(\Cl)S(=O)c1ccccc1 (configuration not stated)	21.5% (active)
Cn1c(CN2CCOCC2)nc2cc(NC(=O)c3ccc(Cl)cc3)ccc21	85.6% (active)
COc1cc2c(cc1OC)C(c1cccc([N+](=O)[O-])c1)=NCC2	17.9% (active)
Cn1c(N)c(C(=O)COC(=O)c2cnc(Cl)c(Cl)c2)c(=O)n(C)c1=O	15.8% (active)
C#Cc1ccc(NC(=O)C2(C)CCN2C(=O)Cc2ccc(-c3ccccc3)cc2)cc1 (configuration not stated)	90.1% (active)
COc1cc(Cl)c(C)cc1NC(=O)[C@@H]1CCCN1C(=O)c1cccs1	17.8% (active)
Nc1ncnc2c1ncn2C1OC(CO)CC1O (configuration not stated)	49.1% (active)
CC(=O)N1CCCc2cc(S(=O)(=O)N3CCCC(C(=O)N4CCN(c5cccc(Cl)c5)CC4)C3)ccc21 (configuration not stated)	92.5% (active)
CN(Cc1cccnc1)C(=O)c1cc(COc2ccc3ncccc3c2)on1	103% (active)
CCOC(=O)c1cc2n(c1C)-c1ccccc1C2=O	3.19% (inactive)
COc1ccc(-c2[nH]nc3c2C(c2ccncc2)C(C#N)=C(N)O3)cc1 (configuration not stated)	7.93% (inactive)
CCn1c(-c2cc(OC)ccc2OC)csc1=Nc1c(C)n(C)n(-c2ccccc2)c1=O	2.25% (inactive)
CC(C)(CNC(=O)c1ccc(Cl)c(S(=O)(=O)N2CCc3ccccc3C2)c1)N1CCOCC1	111% (active)
COc1ccc(NS(=O)(=O)c2ccc(NC(=O)c3ccc(N(C)S(C)(=O)=O)cc3)cc2)cc1	106% (active)
COc1ccc(CCNc2nc3ccc(C)cc3n3cnnc23)cc1OC	12.1% (inactive)
COc1ccc(C2Nc3ccccc3C(=O)N2c2ccc(Cl)cc2)cc1Cn1cc([N+](=O)[O-])cn1 (configuration not stated)	36.9% (active)
COc1ccc(C2CC(=O)Nc3sc(=N)c4c(N)c(C#N)c(N)nc4c32)cc1OC (configuration not stated)	69.2% (active)
CCc1ccc(-c2nc(SCC(=O)NC3CCCC3)n[nH]2)cc1	3.25% (inactive)

SMILES	inhibition
CSc1nc(N)c(C#N)c(-c2ccccc2Cl)c1C#N	84.8% (active)
CCN(CC(=O)NCc1ccc(Cl)cc1)C(=O)CSc1ccccc1	56.2% (active)
O=C(NC(Nc1nc2ccc([N+](=O)[O-])cc2s1)(C(F)(F)F)C(F)(F)F)c1ccccc1	43% (active)
O=C(/C=C/c1c(F)cccc1Cl)Nc1nn[nH]n1	5.44% (inactive)
COC(=O)c1cccc([N+](=O)[O-])c1CS(=O)(=O)c1ccc(C)cc1	4.93% (inactive)
COc1ccc(OC)c(NC(=O)CSc2nc(N)c(-c3ccccc3)c(=O)[nH]2)c1	38% (active)
CCCOc1ccc(Cc2c(Cl)nc(SC)nc2NC)cc1	94.2% (active)
COCCNC(=O)/C(C#N)=C/c1cccc(OCc2ccccc2)c1	-3.13% (inactive)
OC[C@@H]1CN(Cc2ccc(-c3ccccc3)cc2)C[C@H](n2cnc3c(NC4CCCC4)ncnc32)O1	92.5% (active)
Cc1ccc(F)cc1NC(=O)Cc1nn(C)c(=O)c2ccccc12	5.03% (inactive)
COC(=O)c1ccc(/C=N/N2C(C)CCCC2C)cc1 (configuration not stated)	14.9% (active)
CCOc1cc(C(=O)N2CCc3cc(OC)c(OC)cc3C2)ccc1OC(F)F	6.34% (inactive)
COc1cc(C(=O)Nn2c(O)c(C3=c4ccccc4=NC3=O)sc2=S)ccc1O	5.9% (inactive)
CCOc1ccc(Br)cc1CSC(=N)N	56.7% (active)
CSc1nccc(NC(=O)c2ccc(C(C)(C)C)cc2)n1	104% (active)
CC(CCc1ccccc1)NCC(O)c1cccc([N+](=O)[O-])c1 (configuration not stated)	22.3% (active)
Cc1c(C=O)c2ccccc2n1CC(=O)O	-2.92% (inactive)
C=CCC1(CC=C)CCCN1C(=O)c1cc(COc2ccc(-n3cncn3)cc2)on1	104% (active)
COc1ccc(-c2csc(-c3cccs3)n2)cc1OC	-4.97% (inactive)
COc1ccc(C(=O)COC(=O)COc2ccc(C)c(C)c2)cc1	-0.4% (inactive)
CCOc1ccc(C(C)=O)cc1COC(=O)c1cnc(Cl)c(Cl)c1	15.3% (active)
CC(=O)OC(C)C[N+](C)(C)C (configuration not stated)	78% (active)
CC(=O)c1c(C)[nH]c(C(=O)COC(=O)c2cccc(S(=O)(=O)N(C)c3ccccc3)c2)c1C	82.3% (active)

SMILES	inhibition
CC1(C)CC(N2CCN(C(c3ccccc3)c3ccccc3)CC2)=CC(=[N+]2CCCCC2)C1	45% (active)
CSc1nc(N(C)NC(=O)c2cccc(C)c2)c2ccccc2n1	6% (inactive)
COc1cc(NC(=O)c2cc([N+](=O)[O-])ccc2Br)ccc1NC(=O)c1ccco1	27.5% (active)
Cc1ccc(S(=O)(=O)N2CCN(C(=O)COC(=O)c3c(C)cc(C)cc3C)CC2)c(C)c1	3.27% (inactive)
CCNC(=S)Nc1ccc(OC(F)(F)F)cc1	18.3% (active)
COCCN1Cc2cccc(C(=O)Nc3ccccc3OC)c2C1=O	32.4% (active)
Cc1c(Cl)cccc1NC(=O)CSc1ccc(-c2cccnc2)nn1	-1.99% (inactive)
CCN1/C(=C\c2ccc3ccccc3[n+]2CC)Sc2cc(C)ccc21	55.5% (active)
COc1ccc(N(C(=O)CNC(=O)c2ccco2)C(C(=O)NCC2CCCO2)c2ccccc2)cc1Cl (configuration not stated)	0.26% (inactive)
CCCn1nc(C(=O)NNC(=O)CSCC(=O)Nc2cc(C)on2)c2ccccc2c1=O	3.6% (inactive)
Cc1nc2ccccc2cc1OCc1ccc(F)cc1	83.8% (active)
CCOC(=O)c1c(NC(=O)CSc2nccc(=O)[nH]2)sc(C)c1C	-4.89% (inactive)
c1coc(CNc2ncnc3ccccc23)c1	28.1% (active)
c1ccc(Cc2ccc(OCCn3ccnc3)cc2)cc1	35.9% (active)
O=C(Nc1ccc(CSc2ccccc2)cc1)c1ccc(CN2CCOCC2)cc1	113% (active)
Nc1nc(NCC(=O)O)nc(N2CCCCCC2)c1[N+](=O)[O-]	8.6% (inactive)
CCCCNC(=O)c1ccccc1NC(=O)C1=C(C)OCCS1	1.8% (inactive)
O=C(CC(O)(C(F)(F)F)C(F)(F)F)Nc1ccc(Cl)c(Cl)c1	81.5% (active)
O=C(CC1C(=O)NCCN1CC(c1ccccc1)c1ccccc1)NCCc1cn[nH]c1 (configuration not stated)	-1.25% (inactive)
CNC(=O)NC(=O)CSc1nnc(-c2ccc(F)cc2)n1CC1CCCO1 (configuration not stated)	22% (active)
Cn1cnc([N+](=O)[O-])c1Nc1ccccc1O	10.2% (inactive)
